HPGD block: qHTS Assay for Inhibitors of HPGD (15-Hydroxyprostaglandin Dehydrogenase) | 15-hydroxyprostaglandin dehydrogenase [NAD(+)] (Homo sapiens), P15428 | purified HPGD, NADH fluorescence kinetic, PGE2 substrate | Potency, µM, for inactives: top-dose activity change, negative = inhibition, most hits filed as inhibitors | 150,000 compounds, 4.3% hits | AID 894, 2007; active means well fitted inhibition curve with a large enough effect, not every such curve was filed as active; inconclusive means small, poorly fitted or top-dose-only effect, or another doubt; inactive means no such curve, though single readings can be large or run the other way; further: potency means the concentration at half of the fitted maximal effect
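20 nM HPGD preincubated 15 min at room temperature with compound in 50 mM Tris-HCl pH 8, 0.01% Tween 20. Started with 1 mM NAD+ and 30 uM prostaglandin E2; NADH fluorescence (360/450 nm) read 5 times over 30-s intervals, last minus first.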
NPSR antag: qHTS Assay for Antagonists of the Neuropeptide S Receptor: cAMP Signal Transduction | Q6W5P4 | CHO-NPSR cells, cAMP TR-FRET, antagonist mode | Potency, µM (top dose mostly 38.3 µM), for the others: at the top dose activity change, negative = inhibition, most hits filed as inhibitors | 220,000 compounds, 1% hits | AID 1461, 2008; further: potency means the concentration at half of the fitted maximal effect; nearly all actives have a fitted effect of over 50% in size
Target sequence (Q6W5P4 whole entry, looked up): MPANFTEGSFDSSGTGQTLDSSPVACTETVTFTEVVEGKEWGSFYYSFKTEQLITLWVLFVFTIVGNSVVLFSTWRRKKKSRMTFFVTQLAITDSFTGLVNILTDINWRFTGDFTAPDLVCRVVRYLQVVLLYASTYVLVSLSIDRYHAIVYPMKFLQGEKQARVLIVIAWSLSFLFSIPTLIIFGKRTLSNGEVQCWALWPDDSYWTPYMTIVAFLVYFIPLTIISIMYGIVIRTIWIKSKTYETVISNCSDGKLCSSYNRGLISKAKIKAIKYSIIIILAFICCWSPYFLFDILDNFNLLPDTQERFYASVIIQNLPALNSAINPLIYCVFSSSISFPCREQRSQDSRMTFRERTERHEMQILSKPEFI
IMPase Li cell: qHTS Assay for Identifying the Cell-Membrane Permeable IMPase Inhibitors: Potentiation with Lithium; CHO-M1 cells, IP1 TR-FRET (IP-One), carbachol + lithium; Potency, µM (doses to about 59.4 µM), for the others: top-dose activity, negative = IMPase inhibition, usual class: inhibitors; 210,000 compounds, 0.35% hits; AID 1457, 2008;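 further: IP1 builds up when IMPase is blocked and the TR-FRET signal falls; potency means the concentration at half of the fitted maximal effect; plate controls were basal vehicle for no effect and high inhibitor control for full effect; nearly all actives have a fitted effect of over 50% in size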
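Lithium-sensitised IP1 accumulation assay; M1-expressing CHO cells treated 30 min at 37C with compound. Competitive antibody detection by time-resolved FRET followed a 10 min room-temperature lysis step.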
IMPase cell inh: qHTS Assay for Identifying the Cell-Membrane Permeable IMPase Inhibitors; CHO-M1 cells, IP1 accumulation, HTRF TR-FRET ratio; inhibition (IP1 accumulation), % at 46.1 µM; Inositol monophosphatase 1 (Rattus norvegicus), P97697; AID 901, 2007; 120,000 tested, under 10 active; active means well fitted curve in the direction sought with a large enough effect in the signal ratio, not every such curve was filed as active; inconclusive means small, poorly fitted or top-dose-only effect, or a change in a side signal; inactive means no such curve, though single readings can be large or run the other way; the % refers to the signal ratio;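 further: cells stimulated with carbachol in lithium chloride buffer; plate controls were DMSO basal wells for no effect and reference inhibitor wells for full effect; higher means more IMPase inhibition seen as more IP1 and lower FRET ratio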
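CHO-M1, 2000 cells/well, cultured 16–30 h; cpd up to 46 uM; carbachol (50 uM solution, stimulation buffer w/ 50 mM LiCl, pH 7.4), 30 min 37C; IP-One TR-FRET, 10 min RT; Ex 320/Em 665, 620; Hill-fit AC50.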
ALDH1A1 inh: qHTS Assay for Inhibitors of Aldehyde Dehydrogenase 1 (ALDH1A1); Aldehyde dehydrogenase 1A1 (Homo sapiens), P00352; Purified ALDH1A1, NADH fluorescence, propionaldehyde substrate; Potency, µM (highest dose often 75.3 µM), without a hit: at the top dose activity, negative = inhibition, actives largely listed as inhibitors; 220,000 compounds, 7.3% hits; active means well fitted inhibition curve with a large enough effect, not every such curve was filed as active; inconclusive means small, poorly fitted or top-dose-only effect, or another doubt; inactive means no such curve, though single readings can be large or run the other way;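 further: potency means the concentration at half of the fitted maximal effect; plate controls were no enzyme wells and a reference inhibitor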
Target sequence (P00352 whole entry, looked up): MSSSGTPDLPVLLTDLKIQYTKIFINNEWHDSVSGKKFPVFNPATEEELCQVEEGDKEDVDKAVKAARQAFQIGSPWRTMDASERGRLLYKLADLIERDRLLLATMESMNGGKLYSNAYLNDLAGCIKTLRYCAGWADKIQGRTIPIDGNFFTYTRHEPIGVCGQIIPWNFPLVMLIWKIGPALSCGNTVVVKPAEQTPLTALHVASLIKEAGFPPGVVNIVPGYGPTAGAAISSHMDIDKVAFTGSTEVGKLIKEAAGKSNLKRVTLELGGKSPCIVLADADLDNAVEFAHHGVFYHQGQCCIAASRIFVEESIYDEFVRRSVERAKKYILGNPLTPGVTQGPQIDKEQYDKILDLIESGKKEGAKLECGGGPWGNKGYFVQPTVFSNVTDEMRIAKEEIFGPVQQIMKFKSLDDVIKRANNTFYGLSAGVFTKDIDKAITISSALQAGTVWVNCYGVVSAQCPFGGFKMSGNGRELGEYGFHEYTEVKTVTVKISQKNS
PNC inhibitor: High Content Assay for Compounds that inhibit the Assembly of the Perinucleolar Compartment; PC3M PTB-GFP, PNC prevalence imaging, 16 h; stronger effect = lower value; 140,000 compounds, 3.1% hits; activity change (PNC), negative = inhibition, % at 10 µM;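 active means readout at or below -70, meaning at least 70% loss of cells showing the perinucleolar compartment, a nuclear body marking cancer cells; inconclusive means readout between -30 and a set limit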;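 further: plate controls were DMSO wells for no effect and camptothecin positive control wells for full effect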
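PC3M cells stably expressing PTB-GFP, 750–1000 cells/well, treated 16 h at 37 °C with compound (23 nl of library stock), in duplicate. After paraformaldehyde fixation and Hoechst stain, imaged at 20x; PNC prevalence scored by image analysis.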
* marks the source's active call; other numbers are inactive results; ? = inconclusive; . = no result shown; [ ] = another dose, or the depositor's remark. The list is not random: actives were taken first. Their share in the collection is about 11%. Unless noted, the call rests on the fitted dose curve; in most records, active means well fitted curve in the direction sought with a large enough effect; inconclusive means small, poorly fitted or top-dose-only effect, or another doubt; inactive means no such curve, though single readings can be large; an effect the other way counts as inactive or inconclusive. Unless noted, on the % scale 0 is the no-effect control and ±100 the full control effect.

SMILES	HPGD block	NPSR antag	IMPase Li cell	IMPase cell inh	ALDH1A1 inh	PNC inhibitor
CCN1CCN(Cc2c(O)ccc3c2O/C(=C\C=C\c2ccccc2)C3=O)CC1	?	3.98µM*	8.3%	.	-1.9%	84.3
Clc1cccc(CSc2ccc(-c3cccnc3)nn2)c1	.	0.0%	4.7%	.	5.4%	.
O=C(C1=C[C@H](c2coc3ccccc3c2=O)C[C@H](OCc2ccc(CO)cc2)O1)N1CCN(Cc2ccc3c(c2)OCO3)CC1	.	?	3.4%	.	-3.5%	.
O=C1CCC(=O)N1OCCCOc1ccc(Br)cc1Cl	17.8µM*	-1.0%[46.1 µM]	-1.0%	8.0	-1.9%	-11.3
N/C(Cc1ccc(Cl)cc1)=N\OC(=O)c1cccc2ccccc12	?	-13.7%[46.1 µM]	0.0%[38.3 µM]	?	?	-1.2
COc1ccc(NC(=O)CSc2nnc(N)s2)c([N+](=O)[O-])c1	.	5.2%	11.4%	.	-5.6%	.
CCOC(=O)c1sc(=S)n(C)c1N	-16.0%	-6.3%[46.1 µM]	-14.0%[38.3 µM]	1.0	-1.9%	?
COCCNc1nc(CSc2ccccc2)nc2sc(C)c(C)c12	.	-20.8%[46.1 µM]	.	8.5	?	-85.9*
COc1ccc(NCC(=O)N/N=C/C=C\c2ccccc2)cc1	-21.7%	-13.4%	13.8%	-0.4	9.46µM*	?
O=C(NCc1ccccc1)C(c1ccccc1)N(Cc1ccc2c(c1)OCO2)C(=O)Cc1cccs1 (centres undefined)	-13.4%	-20.5%[46.1 µM]	24.9%	2.3	?	-108.4*
N#Cc1c(NC(=O)c2cccnc2)sc2c1CCC2	-2.3%	-3.5%[46.1 µM]	35.4%[38.3 µM]	4.3	-15.3%	-10.1
O=C1S/C(=C\c2ccc(O)c([N+](=O)[O-])c2)C(=O)N1Cc1cccc([N+](=O)[O-])c1	.	52.7%	9.0%	.	?	.
Cc1ccc(/C=C/C(=O)NCCCN2CCN(CCCNC(=O)/C=C/c3ccc(C)o3)CC2)o1	-20.9%	-1.8%	16.7%	.	-6.1%	-21.8
C=CCn1c(COc2ccccc2)nnc1SCC(=O)C(C)(C)C	-11.3%	-15.4%[46.1 µM]	39.8%[38.3 µM]	1.1	?	13.2
CC1C/C(=C/c2cccn2C)C(=O)/C(=C/c2cccn2C)C1 (centres undefined)	-22.8%	?	36.2%[38.3 µM]	2.9	3.55µM*	-7.9
CCc1ccc(/C=C2\Oc3c(ccc(O)c3CN3CCN(C)CC3)C2=O)cc1	.	10µM*	.	.	.	.
Cc1c(Cl)cccc1N=Cc1ccc([N+](=O)[O-])s1	-6.6%	0.3%[46.1 µM]	-1.0%[38.3 µM]	-2.5	?	?
O=C(CN1CCCCC1)N=Nc1c(O)[nH]c2ccccc12	.	25.2%	6.2%	.	12.6µM*	.
COc1cc(CC2COC(c3ccc(O)c(OC)c3)C2COC(C)=O)ccc1O (centres undefined)	.	9.8%	.	.	.	.
Cc1cccc(COCC(Cc2ccccc2)N2CCN(C(=O)c3ccc(Cl)c(Cl)c3)CCC2=O)c1 (centres undefined)	-17.4%	-37.6%	15.0%	.	-33.0%	33.6
COc1ccc(/C=C2\CCOC2=O)cc1	-16.0%	-21.2%	-1.8%[38.3 µM]	2.9	-3.9%	?
Cc1cc(NC(=O)c2ccc3nc(C)sc3c2)no1	-4.4%	-7.5%[46.1 µM]	?	?	-7.3%	30.0
CC1CCc2nc(NC(=O)Cc3cccs3)sc2C1 (centres undefined)	-24.4%	-28.1%[46.1 µM]	25.1%[38.3 µM]	3.4	20µM*	?
Cc1c(C(=O)N2CCN(c3ccccn3)CC2)oc2ccccc12	-21.1%	-16.1%[46.1 µM]	37.2%[38.3 µM]	0.9	14.1µM*	37.3
CC(C)n1c(=O)[nH][nH]c1=S	.	-33.9%	.	.	0.794µM*	.
SMILES	HPGD block	NPSR antag	IMPase Li cell	IMPase cell inh	ALDH1A1 inh	PNC inhibitor
CC(C)CC(=O)NC(=S)Nc1sc2c(c1C(N)=O)CCC2	.	?	?	.	1.41µM*	.
Cc1ccc(NC(=O)CSc2nnc3scc(-c4ccc(Cl)cc4)n23)cc1	.	.	.	1.1	.	.
COC/C=C/C1=CC2=CC(=O)C(C)(OC(=O)c3cnc4ccccc4n3)C(=O)C2=CN1Cc1ccco1 (centres undefined)	-5.0%	.	7.0%	.	-5.7%[13.5 µM]	.
Oc1ccc(-c2nnc(SCC3CCCCC3)o2)cc1	-17.0%	?	3.0%[38.3 µM]	3.5	-3.1%	-7.5
O=C(Cc1cccs1)NCc1ccc2c(c1)OCO2	15.8µM*	-7.0%[46.1 µM]	22.5%[38.3 µM]	5.5	8.6%	?
Cc1ccc2oc(/N=C(\N)NC(=O)C(C)(C)C)nc2c1	.	-28.1%	.	.	-0.1%	.
Cc1ccc(S(=O)(=O)/N=C(\Nc2cccc(C)c2)Nc2nc(C)cc(C)n2)cc1	-14.1%	-25.2%	-8.3%	.	0.398µM*	-6.8
O=C(CSc1ccccc1C(=O)NCc1ccccc1)NC1CCCCCCC1	20µM*	-23.4%[46.1 µM]	24.6%	?	-9.8%	44.7
O=C(CCc1ccccc1)NCC(=O)N/N=C/c1ccc2c(c1)OCO2	-12.3%	3.6%	-0.4%	.	-0.7%	?
Cc1ccc(NC(=O)c2sc(=S)n(-c3cc(C)ccc3F)c2N)cc1	.	-6.8%	5.1%	.	12.6µM*	.
COc1ccc(OCCSc2nc3nc(C)cc(C)n3n2)cc1	.	-0.6%	2.9%	.	10.8%	.
COCCNC(=O)C(c1cccnc1)N(Cc1ccccc1)C(=O)Cn1nnc2ccccc21 (centres undefined)	.	7.2%	-5.4%	.	7.5%	.
CCc1nnc(N/N=C/c2ccc(N3CCC(C)CC3)c([N+](=O)[O-])c2)n1N	-8.2%	-4.3%	0.1%	4.3	22.4µM*	1.1
CCOC(=O)C1CCCN(C(=O)c2sc3nc(-c4ccc(F)cc4)cn3c2C)C1 (centres undefined)	-43.6%	?	12.3%[38.3 µM]	2.8	10µM*	-1.8
COc1ccc(/C=N/n2c(C)nnc2C)c(OC)c1	-15.3%	0.4%[46.1 µM]	0.4%[38.3 µM]	3.1	?	?
O=C1Nc2ccc([N+](=O)[O-])cc2C1(O)N1CCCCC1 (centres undefined)	-5.4%	-7.2%[46.1 µM]	-17.6%[38.3 µM]	-3.0	-11.7%	7.5
Nc1cc(=O)[nH]c(SCC(=O)Nc2ccc(S(=O)(=O)N3CCCCC3)cc2)n1	.	-14.2%	9.0%	.	18.9µM*	.
COc1ccnc(Oc2ccc(F)cc2)c1C#N	.	-1.2%	-0.5%	.	-13.2%	.
O=S(Cc1ccc(Br)cc1)Cc1nnc(SCc2c(Cl)cccc2Cl)n1-c1ccccc1 (centres undefined)	-14.8%	10µM*	37.8%[38.3 µM]	12.9	2.4%	-29.8
O=C(c1ccccc1Cl)N1CCNCC1	-9.1%	18.9%[46.1 µM]	?	-1.7	3.1%	22.2
CCOc1ccccc1NC(=O)CN(Cc1ccccc1)S(C)(=O)=O	-2.5%	-16.7%[46.1 µM]	23.6%[38.3 µM]	-1.0[1.84 µM]	3.1%	-94.2*
CN(c1ccc(C(=O)NCC2CCCO2)cc1)S(C)(=O)=O (centres undefined)	-27.1%	2.9%[46.1 µM]	59.9%[38.3 µM]	5.9	-0.1%	-87.1*

Screening results deposited in PubChem by National Center for Advancing Translational Sciences (NCATS).
